Experimental findings from PubChem BioAssay (Tox21) are described below.

Each structure is given as a SMILES string. Active and inactive are the calls of the source. Calls follow the shape of the dose curve; as a rule, active = well fitted curve in the direction sought with a large enough effect in the repeat runs; inconclusive = weak or mixed curves; inactive = flat fitted curve, though single readings scatter.
% is scaled to controls: 0 for no effect and ±100 for the full control effect.

The nature of the assay: qHTS assay to test for compound auto fluorescence at 535 nm (green) in HepG2 cells (AID 720675). The settings on record: green autofluorescence 485/535 nm, 1 h; series mostly up to 91.3 µM; fluorescence, % of fluorescein control: at the top concentration. From the text: National Center for Advancing Translational Sciences [NCATS]
NIH Chemical Genomics Center [NCGC]
U.S. Environmental Protection Agency [EPA]
National Institutes of Environmental Health Sciences [NIEHS]
National Toxicology Program [NTP]
U.S. Food and Drug Administration [FDA]
Compound auto fluorescence often interferes with screening of the compound library against various biological targets and signaling pathways. Some of these compounds may have fluorophoric properties. Such properties may interfere with the assay outputs resulting in false positives and/or negatives. To decrease such complications and ensure the compound activities are relevant in terms of biological response, the Tox21 10K compound library was screened for auto fluorescence.
From the fluorophores used as reporter signals in our screening assays, the auto fluorescence equivalencies of compounds against three fluorophores have been evaluated: Triamterene, Fluorescein and Rose Bengal sodium for blue, green and red fluorescence, respectively. The fluorescence intensities were measured using Excitation/Emission wavelengths at 405/460nm, 485/535nm and 540/590nm for blue, green and red labels, respectively. This assay includes the green fluorescence data.
Tox21 Assay Protocol Summary:
2,000 HepG2 cells in 5 uL of culture medium (MEM containing 10% FBS) per well were dispensed into black wall/clear bottom 1536-well plates using a Multidrop Combi Dispenser (ThermoFisher Scientific, Waltham, MA). The assay plates were incubated overnight at 37 C to allow cell attachment to the well bottom, followed by the transfer of 23 nL compound or DMSO vehicle by a pintool work station (Kalypsys , San Diego, CA). After the assay plates were incubated for 1 hr at 37 C and 5% CO2, fluorescence intensities in the assay plates were measured by an Envision (PerkinElmer, Shelton, CT) plate reader using three labels for measuring blue, green and red fluorescence at […] 460, 535 and 590 nm respectively.
A general note: In qHTS, concentration-response curves come from the screen itself.
With `CCOC(CN1CCN(CC(C)C(=O)c2ccccc2)CC1)c1ccccc1` (stereo not given), the “fluorescence, % of fluorescein control” value is 0.107% [at 46 µM] (inactive). Still for that read-out and setting: the figure for `c1ccc(B(c2ccccc2)c2ccccc2)cc1` is -0.0065% (inactive); for `CC(=O)c1cc(C)oc1C` it is -0.0213% [at 95.7 µM] (inactive).

For the compound `CCCCOC(=O)[C@H](C)O`, the “fluorescence, % of fluorescein control” value is 0.0335% (inactive). Same read-out and setting: the result for `CC(C)[C@H]1CC[C@H](C)C[C@@H]1O` reads -0.0362% [at 95.7 µM] (inactive). As for `N#Cc1ccccc1O`, the “fluorescence, % of fluorescein control” value is -0.0827% (inactive). On to `CC1(C)Oc2ccc(C#N)cc2[C@@H](N2CCCC2=O)[C@@H]1O`, for which the compound was classed as inactive. Take `C[C@@H](O)C(=O)O`: the “fluorescence, % of fluorescein control” value is -0.0857% [at 95.7 µM] (inactive). The same measure, in the same setting: the figure for `O=Cc1ccccc1Cl` is 0.0021% (inactive); for `Cn1nnc2c(C(N)=O)ncn2c1=O` it is 0.026% [at 46 µM] (inactive). The same measure, in the same setting: the result for `NCc1ccc(S(N)(=O)=O)cc1` reads -0.119% [at 18.6 µM] (inactive); that for `CCC/C=C(\C=O)CC`, -0.11% (inactive); that for `COc1c2occc2c(OC)c2c(=O)cc(C)oc12`, -0.275% [at 18.6 µM] (inactive). The same measure, in the same setting: the result for `CC1(C)CC(OC(=O)CCCCCCCCC(=O)OC2CC(C)(C)NC(C)(C)C2)CC(C)(C)N1` reads -0.0628% [at 18.6 µM] (inactive); that for `CCCCCCCCCOC(=O)CCCCC(=O)OCCCCCCC`, -0.0097% (inactive); that for `CC(C)Nc1ccccc1`, 0.0232% (inactive). Turning to `O=C(NCN1CCOCC1)c1cnccn1`, the “fluorescence, % of fluorescein control” value was 0.006% [at 46 µM] (inactive).

Consider `O=C(O)CCCCCC(=O)O`, for which the “fluorescence, % of fluorescein control” value was 0.144% (inactive). Same read-out and setting: the figure for `C=CC/C=C/C` is 0.0362% [at 95.7 µM] (inactive); for `ONc1ccccc1` it is -0.0269% [at 95.7 µM] (inactive). Regarding `CC(C)C1OCCN1CCOC(=O)NCCCCCCNC(=O)OCCN1CCOC1C(C)C` (stereo not given), the “fluorescence, % of fluorescein control” value is 0.007% (inactive). Same read-out and setting: the result for `COc1ccc2c(c1)c1c3n2CCN(C)C3=NCC1` reads 0% [at 46 µM] (inactive); that for `CCCCCCCCCOC(=O)c1ccccc1C(=O)OCCCCCCCCC`, -0.0493% (inactive); that for `CCCCCc1cccc(=O)o1`, 0.186% (inactive). On to `Cc1cccc(Cl)c1`, for which the “fluorescence, % of fluorescein control” value was -0.0042% (inactive). Still for that read-out and setting: the figure for `CCCCOCCOC(=O)COc1ccc(Cl)cc1Cl` is 0.0237% (inactive); for `O=C(CN1CCNCC1)NC1CCCCC1` it is -0.0318% [at 46 µM] (inactive); for `CC1=C(C(=O)O)N2C(=O)[C@@H](NC(=O)[C@H](N)C3=CCC=CC3)[C@H]2SC1` it is -0.0763% [at 46 µM] (inactive). For the compound `Cc1ccc(C(C)NC(=O)[C@@H](NC(=O)OC(C)C)C(C)C)cc1` (stereo not given in full), the “fluorescence, % of fluorescein control” value was -0.0412% (inactive). On the same count and under the same terms, the result for `CC1CC(=O)CC(C)(C)C1` (stereo not given) reads -0.0026% (inactive); that for `Cc1ccc(C(=O)O)cc1[N+](=O)[O-]`, -0.0378% (inactive); that for `CCCSSCCC`, -0.105% (inactive). Still for that read-out and setting: the result for `Cc1cc(C)c(C(=O)O)c(C)c1` reads 0.103% (inactive).

Take `C[C@]12CCC(=O)C=C1CC[C@H]1[C@@H]3CC[C@](O)(C(=O)CO)[C@@]3(C)C[C@H](O)[C@@]12F`: the compound was called inactive.

Consider `CC1(C)Cc2cccc(N)c2O1`, for which the “fluorescence, % of fluorescein control” value was 0.013% (inactive). As for `C=CCN1C[C@H](C(=O)N(CCCN(C)C)C(=O)NCC)C[C@@H]2c3cccc4[nH]cc(c34)C[C@H]21`, the “fluorescence, % of fluorescein control” value was 0.0328% [at 46 µM] (inactive).

Take `O=C=NCC1CCCC(CN=C=O)C1` (stereo not given): the “fluorescence, % of fluorescein control” value was 0.153% (inactive).

As for `CC(O)COC(C)(C)C` (stereo not given), the “fluorescence, % of fluorescein control” value is 0.0402% (inactive).

For `CCc1occc(=O)c1O`, the “fluorescence, % of fluorescein control” value is -0.0082% (inactive).

On to `CC(=O)Nc1ccc(OC(=O)c2ccccc2OC(C)=O)cc1`, for which the “fluorescence, % of fluorescein control” value is 0.001% [at 46 µM] (inactive).
